Data reported in PubChem BioAssay.
Active and inactive are the calls of the source.

Tested on: PRMT1 (protein arginine N-methyltransferase 1)
Assay: small molecules binding arginine methyltransferase PRMT1 – biochemical, small-molecule microarray, 635 nm fluorescence, primary screen (AID 1088);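 further: binding of Prmt1 protein to compounds spotted on small-molecule microarray slides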
Settings: higher = more signal

Structure (SMILES)	composite z-score
O=c1n(-c2ccccc2)c(=O)n2n1CC(COc1ccccc1)=C([C@H](O)CCc1ccccc1)[C@@H]2CO	0.17
COc1ccc([Si](C)(C)[C@@H]2[C@@H](CC(=O)N3Cc4ccccc4C[C@H]3CO)O[C@]3(C(=O)N(Cc4cccc(N5C(=O)c6cccc7cccc5c67)c4)c4ccccc43)[C@H]2C)cc1	1.56
CN(C)C(=O)[C@]1(CCS(=O)(=O)c2ccccc2)N=C(c2ccc(OCCCO)cc2)O[C@@H]1c1ccccc1N=[N+]=[N-]	1.53
COC(=O)[C@@]1(Cc2ccc(OC)cc2)[C@H]2c3cc(C(=O)N4CCCC4)n(Cc4c(-c5ccccc5)noc4C)c3C[C@H]2CN1C(=O)c1ccccc1	0.525
O=C1O[C@H](c2ccccc2)[C@H](c2ccccc2)N2[C@H]1[C@@H](C(=O)O)[C@]1(C(=O)Nc3ccc(C#CC4=CCCCC4)cc31)[C@H]2c1ccc(O)cc1	1.54
COc1cc2c(cc1OC)CN(C(=O)[C@@H]1[C@H]3C(=O)O[C@H](c4ccccc4)[C@H](c4ccccc4)N3[C@H](c3ccc(OCCO)cc3)[C@@]13C(=O)Nc1ccccc13)CC2	1.54
COC(=O)[C@@]1(Cc2ccccc2)[C@H]2c3cc(C(=O)N(C)C)n(CCN4CNCC4=O)c3C[C@H]2CN1C(=O)c1ccccc1	0.304
CN(C)c1ccc(C(O)C2C=CC3C(=O)N(c4ccccc4)C(=O)C3N2Nc2ccc([N+](=O)[O-])cc2)cc1 (stereo unspecified)	1.44
C=C(C)c1cc2c(c(CCCCCC)n1)[Si](C(C)C)(C(C)C)OC2	-0.293
O=C1O[C@@H](c2ccccc2)[C@@H](c2ccccc2)N2[C@@H](c3ccc(O)cc3)[C@]3(C(=O)Nc4ccc(C#CC5(O)CCCCCC5)cc43)[C@@H](C(=O)NC[C@H](O)c3ccccc3)[C@H]12	1.26
COCCCNC(=O)[C@@]1(Cc2ccccc2N=[N+]=[N-])N=C(c2ccc(OCCCO)cc2)O[C@H]1c1ccccc1	1.55
O=C1O[C@H](c2ccccc2)[C@H](c2ccccc2)N2[C@H]1[C@@H](C(=O)Nc1nc3ccccc3s1)[C@]1(C(=O)Nc3ccc(C#CCCO)cc31)[C@H]2c1ccc(O)cc1	1.55
COC(=O)[C@@]1(Cc2ccccc2)[C@H]2c3cc(C(=O)N(C)C)n(CCc4ccc(O)c(OC)c4)c3C[C@H]2CN1C(=O)c1ccccc1	-0.26
O=C1OCC=C[C@H]2OC34C=CCN(c5ccc(Cl)cc5)C(=O)[C@H]3N(CCO)C(=O)[C@@H]4[C@@H]12 (stereo partly specified)	0.197
CC(C)Cc1ccc(CN2CC[C@@H](NC(=O)Nc3ccccc3)C2)cc1	-0.785
C=CCC(OC(C)=O)[C@@H]1[C@@H](N(Cc2cc3ccccc3o2)C(=O)c2ccc(-c3ccccc3)cc2)c2cc(OCCCO)ccc2N1C(=O)c1ccc2ccccc2c1 (stereo partly specified)	0.0279
Cc1ccc(S[C@]2(C(=O)O)CC(=O)N(Cc3ccccc3Cl)[C@@H]2c2ccc(CO)cc2I)cc1	0.765
COCCCNC(=O)[C@@]1(Sc2ccc(C)cc2)CC(=O)N(C2CCCCC2)[C@@H]1c1ccc(CO)cc1	1.08
COCC1=C2[C@@H](CCc3ccccc3)OB(O)C[C@@H]2[C@@H]2C(=O)C=CC(=O)[C@@H]2C1	1.57
COc1ccc([Si](C)(C)[C@@H]2[C@@H](CCn3cc([C@H](O)c4ccccc4)nn3)O[C@]3(C(=O)N(Cc4ccc(N5CCC5=O)cc4)c4ccccc43)[C@H]2C)cc1	0.0655
CCOc1cc(C(O)C2C=CC3C(=O)N(C)C(=O)C3N2Nc2ccccc2)ccc1O (stereo unspecified)	1.13
C=C(C(=O)CC[C@@H](OC(C)=O)c1ccc(CO)o1)C(C)C	1.2
CC(=O)NCCCC[C@@H]1NC(=O)[C@@H]2C[C@H](C(=O)NCCCC[N+](C)(C)C)[C@H](c3ccc(O)cc3)N2C1=O	1.54
CCOC(=O)C1CCCCN1 (stereo unspecified)	1.08
C=CCOC(=O)[C@H]1[C@@H]2C(=O)O[C@@H](c3ccccc3)[C@@H](c3ccccc3)N2[C@@H](c2ccc(OCCOC(=O)[C@@H]3C[C@@H]4C(=O)N[C@@H](CCCCN(C)C)C(=O)N4[C@@H]3c3ccc(O)cc3)cc2)[C@]12C(=O)Nc1ccccc12	1.55
CCCC[C@@H]1C[C@H]1[C@@H](NC(=O)c1cccs1)c1ccc(C(F)(F)F)cc1	0.183

Tested on: not listed separately
Assay: growth effects on S. cerevisiae YJM789 – YJM789 clinical isolate, OD600, 24 h, basal, primary screen (AID 1089);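 further: growth of clinical yeast isolate S. cerevisiae YJM 789 seeded 1000 cells per well; test concentration not given here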
Settings: higher = more signal, called active from +8 up or from −8 down

Structure (SMILES)	z-score
[N-]=[N+]=Nc1ccccc1[C@H]1OC(c2ccc(OCCCO)cc2)=N[C@@]1(Cc1ccccc1)C(=O)N1CCCCC1	-2.09 (inactive)
CCCNC(=O)[C@@]1(c2ccc([N+](=O)[O-])cc2)CC(=O)N(C2CCCCC2)[C@@H]1c1ccc(CO)cc1	1.3 (inactive)
CN1C(=O)C2C=CC(C(O)c3ccccn3)N(N(c3ccccc3)c3ccccc3)C2C1=O (stereo unspecified)	1.13 (inactive)
COCCOC(=O)N1C(=O)[C@@]2(c3cc(C#CC4=CCCCC4)ccc31)[C@H](c1ccc(O)cc1)N1[C@H](c3ccccc3)[C@H](c3ccccc3)OC(=O)[C@H]1[C@@H]2C(=O)N1CCN(c2ncccn2)CC1	0.358 (inactive)
C[N+](C)(C)CCCCCCNC(=O)[C@H]1C[C@H]2C(=O)N[C@@H](Cc3ccccc3)C(=O)N2[C@H]1c1ccc(O)cc1	-0.327 (inactive)
O=C1NC(=O)C2C1C=CC(C(O)c1cccc3ccccc13)N2Nc1ccc(Cl)cc1Cl (stereo unspecified)	-1.94 (inactive)
COC(=O)[C@@]1(Cc2ccc(F)cc2)[C@H]2c3cc(C(=O)N4CCCC4)n(CCc4ccc(O)c(O)c4)c3C[C@H]2CN1C(=O)c1ccccc1	1.34 (inactive)
O=C(CS)NCCCCCCNC(=O)[C@H]1C[C@H]2C(=O)N[C@@H](Cc3ccccc3)C(=O)N2[C@H]1c1ccc(O)cc1	0.407 (inactive)
C#CCN([C@@H](Cc1ccc(O)cc1)C(=O)OC)[C@@H](/C=C/C1CC1)[C@H](O)Cc1ccccc1	-0.686 (inactive)
CCOC(=O)c1ccc(NC(=O)O[C@H]2[C@H](OC(=O)Nc3ccc4c(c3)OCO4)[C@@H](OC(=O)Nc3ccc4c(c3)OCO4)[C@@H](OC)O[C@@H]2CO)cc1	1.38 (inactive)
O=c1n(-c2ccccc2)c(=O)n2n1CC(COc1ccccc1)=C([C@H](O)CCc1ccccc1)[C@@H]2CO	-1.33 (inactive)
COc1ccc([Si](C)(C)[C@@H]2[C@@H](CC(=O)N3Cc4ccccc4C[C@H]3CO)O[C@]3(C(=O)N(Cc4cccc(N5C(=O)c6cccc7cccc5c67)c4)c4ccccc43)[C@H]2C)cc1	-0.258 (inactive)
CN(C)C(=O)[C@]1(CCS(=O)(=O)c2ccccc2)N=C(c2ccc(OCCCO)cc2)O[C@@H]1c1ccccc1N=[N+]=[N-]	0.154 (inactive)
COC(=O)[C@@]1(Cc2ccc(OC)cc2)[C@H]2c3cc(C(=O)N4CCCC4)n(Cc4c(-c5ccccc5)noc4C)c3C[C@H]2CN1C(=O)c1ccccc1	0.729 (inactive)
O=C1O[C@H](c2ccccc2)[C@H](c2ccccc2)N2[C@H]1[C@@H](C(=O)O)[C@]1(C(=O)Nc3ccc(C#CC4=CCCCC4)cc31)[C@H]2c1ccc(O)cc1	-0.206 (inactive)
COc1cc2c(cc1OC)CN(C(=O)[C@@H]1[C@H]3C(=O)O[C@H](c4ccccc4)[C@H](c4ccccc4)N3[C@H](c3ccc(OCCO)cc3)[C@@]13C(=O)Nc1ccccc13)CC2	3.17 (inactive)
COC(=O)[C@@]1(Cc2ccccc2)[C@H]2c3cc(C(=O)N(C)C)n(CCN4CNCC4=O)c3C[C@H]2CN1C(=O)c1ccccc1	0.258 (inactive)
CN(C)c1ccc(C(O)C2C=CC3C(=O)N(c4ccccc4)C(=O)C3N2Nc2ccc([N+](=O)[O-])cc2)cc1 (stereo unspecified)	0.0475 (inactive)
C=C(C)c1cc2c(c(CCCCCC)n1)[Si](C(C)C)(C(C)C)OC2	1.21 (inactive)
O=C1O[C@@H](c2ccccc2)[C@@H](c2ccccc2)N2[C@@H](c3ccc(O)cc3)[C@]3(C(=O)Nc4ccc(C#CC5(O)CCCCCC5)cc43)[C@@H](C(=O)NC[C@H](O)c3ccccc3)[C@H]12	0.21 (inactive)
COCCCNC(=O)[C@@]1(Cc2ccccc2N=[N+]=[N-])N=C(c2ccc(OCCCO)cc2)O[C@H]1c1ccccc1	-0.22 (inactive)
O=C1O[C@H](c2ccccc2)[C@H](c2ccccc2)N2[C@H]1[C@@H](C(=O)Nc1nc3ccccc3s1)[C@]1(C(=O)Nc3ccc(C#CCCO)cc31)[C@H]2c1ccc(O)cc1	0.758 (inactive)
COC(=O)[C@@]1(Cc2ccccc2)[C@H]2c3cc(C(=O)N(C)C)n(CCc4ccc(O)c(OC)c4)c3C[C@H]2CN1C(=O)c1ccccc1	0.031 (inactive)
O=C1OCC=C[C@H]2OC34C=CCN(c5ccc(Cl)cc5)C(=O)[C@H]3N(CCO)C(=O)[C@@H]4[C@@H]12 (stereo partly specified)	-0.23 (inactive)
CC(C)Cc1ccc(CN2CC[C@@H](NC(=O)Nc3ccccc3)C2)cc1	-21.2 (active)
C=CCC(OC(C)=O)[C@@H]1[C@@H](N(Cc2cc3ccccc3o2)C(=O)c2ccc(-c3ccccc3)cc2)c2cc(OCCCO)ccc2N1C(=O)c1ccc2ccccc2c1 (stereo partly specified)	0.271 (inactive)
Cc1ccc(S[C@]2(C(=O)O)CC(=O)N(Cc3ccccc3Cl)[C@@H]2c2ccc(CO)cc2I)cc1	-0.923 (inactive)
COCCCNC(=O)[C@@]1(Sc2ccc(C)cc2)CC(=O)N(C2CCCCC2)[C@@H]1c1ccc(CO)cc1	-0.858 (inactive)
COCC1=C2[C@@H](CCc3ccccc3)OB(O)C[C@@H]2[C@@H]2C(=O)C=CC(=O)[C@@H]2C1	0.506 (inactive)
COc1ccc([Si](C)(C)[C@@H]2[C@@H](CCn3cc([C@H](O)c4ccccc4)nn3)O[C@]3(C(=O)N(Cc4ccc(N5CCC5=O)cc4)c4ccccc43)[C@H]2C)cc1	0.297 (inactive)
